Here are results for seven compounds from PubChem BioAssay (NCI).

Test systems include HCT-15 colon; HT29 colon; SNB-75 CNS; SNB-19 CNS; U251 CNS; PC-3 prostate; SK-MEL-5 melanoma; UACC-62 melanoma; LOX IMVI melanoma; SK-MEL-28 melanoma; SK-MEL-2 melanoma; EKVX NSCLC; SN12C renal; UO-31 renal; TK-10 renal; ACHN renal; CAKI-1 renal; A498 renal; CCRF-CEM leukemia; MOLT-4 leukemia.
Holding throughout (experiment): NCI-60 one-dose screen, 48 h (100 = growth as untreated, 0 = no growth, -100 = all killed)
What all share (conditions): 10 µM unless noted

This is part of a sample that, as a whole, favours compounds with a hit. Of some 83,000 tested, about 20% had one in any assay.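 Treatment: one concentration, 48 hours, 96-well format. Scoring: percent growth, with anything below 10 considered active.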 Values without a mark were called inactive. Calls of active or inactive are those of the source.

Turning to `CCN(CC)CCCC(Nc1c2ccc(Cl)cc2nc2ccc(OC)cc12)c1ccc(Cl)cc1` (centres undefined), the growth is -54.7% (active) with HCT-15 colon; -49.6% (active) in the test with HT29 colon; 16.7% with SNB-75 CNS; 6.15% (active) in the test on SNB-19 CNS; -85.9% (active) in the test with U251 CNS; 33.6% in the test with PC-3 prostate. The growth with SK-MEL-5 melanoma is -93.7% (active); in the test with UACC-62 melanoma, -70.6% (active); in the test with LOX IMVI melanoma, -83.3% (active); in the test with SK-MEL-28 melanoma, -88.7% (active); with SK-MEL-2 melanoma it was -78.7% (active); in the test on EKVX NSCLC, 53.1%. Moreover, the growth in the test with SN12C renal was 36.3%; with UO-31 renal it was 28.2%; in the test on TK-10 renal, -60.4% (active); in the test with ACHN renal it was -33.7% (active); in the test on CAKI-1 renal, -36.9% (active); with A498 renal, 38.2%. Moreover, the results for the growth in the test on CCRF-CEM leukemia and in the test on MOLT-4 leukemia were -7.24% (active) and -20.9% (active), respectively.
For `COc1ccc(Cc2nc3cc(OC)c(OC)cc3c(=O)[nH]2)cc1`, the growth in the test on HCT-15 colon was 29.8%; in the test with HT29 colon it was 62.9%; with SNB-75 CNS it was 107%; in the test on SNB-19 CNS, 81.7%; with U251 CNS, 77.8%; in the test on PC-3 prostate, 86.4%. For the same compound, the growth with SK-MEL-5 melanoma is 90.8%; with UACC-62 melanoma it was 77.6%; in the test with LOX IMVI melanoma, 61%; in the test with SK-MEL-28 melanoma, 79.3%; in the test on SK-MEL-2 melanoma it was 105%; in the test with EKVX NSCLC, 105%. Besides, the growth in the test on SN12C renal is 67.9%; in the test with UO-31 renal, 69.6%; with TK-10 renal it was 237%; in the test with ACHN renal, 72.2%; with CAKI-1 renal, 95.7%; in the test with A498 renal, 122%. Moreover, the growth in the test with MOLT-4 leukemia was 80.7%.
For the compound `CN(C)Cc1c(-c2ccccc2)[nH]c2ccccc12`, the growth in the test with HCT-15 colon is 93.6%; in the test on HT29 colon, 89.1%; in the test with SNB-75 CNS, 93.6%; in the test on SNB-19 CNS, 99%; in the test with U251 CNS it was 106%; with PC-3 prostate it was 94.9%. Further, the growth with SK-MEL-5 melanoma was 101%; with UACC-62 melanoma it was 102%; in the test on LOX IMVI melanoma, 97.4%; with SK-MEL-28 melanoma, 97.2%; in the test with SK-MEL-2 melanoma it was 108%; with EKVX NSCLC, 92.3%. Also, the growth was 99.4% in the test with SN12C renal; 100% in the test with UO-31 renal; 102% in the test with TK-10 renal; 106% with ACHN renal; 101% with CAKI-1 renal; 75.7% in the test with A498 renal. The growth was 86.5% in the test on CCRF-CEM leukemia and 99.4% in the test with MOLT-4 leukemia.
Regarding `O=C1/C(=C/c2ccc(O)cc2)COc2ccc(-c3ccccc3)cc21`, the growth in the test on HCT-15 colon was 48.1%; in the test on HT29 colon it was 27.1%; in the test on SNB-75 CNS, 90.4%; with SNB-19 CNS, 109%; in the test on U251 CNS, 63.6%; in the test on PC-3 prostate, 60%. For the same compound, the growth is 81.7% in the test with SK-MEL-5 melanoma; 88.4% in the test with UACC-62 melanoma; 53.9% in the test on LOX IMVI melanoma; 117% in the test with SK-MEL-28 melanoma; 66.9% in the test on SK-MEL-2 melanoma; 105% in the test with EKVX NSCLC. Also, the growth in the test with SN12C renal was 76.2%; in the test with UO-31 renal, 42.9%; in the test with TK-10 renal, 83.9%; with ACHN renal it was 86%; with CAKI-1 renal, 132%; in the test with A498 renal, 100%. Also, the results for the growth with CCRF-CEM leukemia and in the test with MOLT-4 leukemia were -25.2% (active) and -22.5% (active), respectively.
With `COc1ccc(Cn2nc(-c3cc(OC)c(OC)c(OC)c3)c3c2CCc2cnoc2-3)cc1OC`, the growth in the test with HCT-15 colon is 53.1%; in the test with HT29 colon, 22%; in the test on SNB-75 CNS, 37.8%; in the test with SNB-19 CNS, 65.4%; in the test on U251 CNS it was 62.1%; in the test with PC-3 prostate, 65%. The growth in the test with SK-MEL-5 melanoma is 38.7%; with UACC-62 melanoma it was 51.1%; in the test with LOX IMVI melanoma, 47%; with SK-MEL-28 melanoma it was 64.9%; with SK-MEL-2 melanoma, 38%; with EKVX NSCLC, 77.7%. The growth in the test on SN12C renal was 60.6%; in the test with UO-31 renal, 32.7%; in the test with TK-10 renal, 72.5%; in the test on ACHN renal, 74.9%; in the test on CAKI-1 renal it was 50.3%; in the test with A498 renal it was 42.1%. The growth in the test with CCRF-CEM leukemia was 55.6%; with MOLT-4 leukemia, 36.2%.
`O=C(CN1CCOCC1)Nc1ccc2ncnc(Nc3ccc(OCc4cccc(F)c4)c(Cl)c3)c2c1`: the growth in the test on HCT-15 colon is 60%; in the test on HT29 colon, 61%; in the test on SNB-75 CNS it was 69.1%; in the test on SNB-19 CNS, 72.2%; in the test on U251 CNS, 77.1%; in the test on PC-3 prostate, 51.9%. In addition, the growth with SK-MEL-5 melanoma is 61.5%; with UACC-62 melanoma it was 84.8%; with LOX IMVI melanoma, 72.9%; in the test on SK-MEL-28 melanoma, 77%; in the test on SK-MEL-2 melanoma, 88.1%; in the test with EKVX NSCLC, 25.1%. Besides, the growth in the test with SN12C renal is 48.1%; in the test on UO-31 renal, 30.7%; with TK-10 renal it was 37.8%; with ACHN renal, 24.5%; in the test on CAKI-1 renal it was 45.8%; in the test on A498 renal, 28%. The growth was 66.7% in the test on CCRF-CEM leukemia and 47.9% with MOLT-4 leukemia.
With `COc1cc(NCCCN(CC(C)C)CC(C)C)c2ncccc2c1`, the growth in the test on HCT-15 colon was 72.9%; in the test with HT29 colon it was 82.7%; in the test on SNB-75 CNS, 95.4%; in the test on SNB-19 CNS it was 99.9%; in the test on U251 CNS it was 96.1%; in the test with PC-3 prostate it was 70.4%. Besides, the growth is 97% in the test with SK-MEL-5 melanoma; 89% in the test with UACC-62 melanoma; 85.3% with LOX IMVI melanoma; 97% in the test with SK-MEL-28 melanoma; 91.8% in the test with SK-MEL-2 melanoma; 84.5% with EKVX NSCLC. Moreover, the growth in the test with SN12C renal is 88.2%; in the test with UO-31 renal, 81.4%; in the test on TK-10 renal, 102%; in the test on ACHN renal, 80.7%; in the test with CAKI-1 renal it was 92.4%; in the test on A498 renal, 79.2%. The growth in the test on CCRF-CEM leukemia is 87.5%; in the test on MOLT-4 leukemia it was 103%.
